The values that follow come from PubChem BioAssay (NCI).

Among the test systems are NCI-H23 lung; NCI-H226 lung; NCI-H322M lung; HOP-62 NSCLC; NCI-H460 lung; HOP-92 NSCLC; NCI-H522 lung; A549/ATCC NSCLC; 786-0 renal; DU-145 prostate; K-562 leukemia; MALME-3M melanoma; MDA-MB-231 breast; RXF 393 renal; SF-268 CNS; SF-295 CNS; SF-539 CNS; UACC-257 melanoma; M14 melanoma.
What all share (assay): NCI-60 one-dose screen, 48 h (100 = growth as untreated, 0 = no growth, -100 = all killed)
Common to all, as to conditions: 10 µM unless noted

Molecules are shown by their SMILES. About 83,000 compounds went through this panel and 20% of them were active in at least one assay; those are over-represented in the sample as a whole.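 Step 1: grow cells in 96-well plates. Step 2: add test compound at a single concentration. Step 3: incubate 48 h. Step 4: record percent growth.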 Values without a mark were called inactive. Activity calls are given as the source filed them. The calls were made as follows: active = growth percent below 10; inactive = the rest.

As to `Cc1nn(Cc2ccccc2)cc1C(=O)Nc1sc2c(c1C(N)=O)CCC(=O)C2`, the growth with NCI-H23 lung is 12.6%; in the test with NCI-H226 lung, 71.9%; in the test on NCI-H322M lung, 96.2%; in the test on HOP-62 NSCLC, 84.6%; in the test on NCI-H460 lung it was 86%; in the test on HOP-92 NSCLC, 31.2%. Also, the growth is -3.17% (active) with NCI-H522 lung; 84.7% in the test with A549/ATCC NSCLC; 70.1% with 786-0 renal; 67.6% in the test with DU-145 prostate; 10.5% with K-562 leukemia; 27.6% in the test on MALME-3M melanoma. The growth in the test on MDA-MB-231 breast is 25%; in the test with RXF 393 renal it was 31.4%; with SF-268 CNS, 20.5%; in the test on SF-295 CNS it was 79.7%; in the test with SF-539 CNS, 9.16% (active); in the test with UACC-257 melanoma, 70.7%. Moreover, the growth with M14 melanoma is 16.7%.

`O=C(/C=C/C12c3ccccc3C(c3ccccc31)C1C(=O)NC(=O)C12)c1ccccc1` (configuration not stated): the growth was 6.51% (active) in the test with NCI-H23 lung; 11% with NCI-H226 lung; 17.6% with NCI-H322M lung; 34.8% with HOP-62 NSCLC; 1.66% (active) in the test with NCI-H460 lung; 3.17% (active) with HOP-92 NSCLC. The growth is 39.1% with NCI-H522 lung; 26.3% in the test with A549/ATCC NSCLC; 27.1% in the test with 786-0 renal; 19.4% in the test with DU-145 prostate; 13.5% with K-562 leukemia; 47.5% in the test on MALME-3M melanoma. Also, the growth is 14% in the test with MDA-MB-231 breast; -13.1% (active) in the test with RXF 393 renal; 29.6% with SF-268 CNS; 28.2% in the test with SF-295 CNS; 18.5% in the test with SF-539 CNS; 46.6% with UACC-257 melanoma. The growth in the test on M14 melanoma is 19.6%.

As to `C[C@H]1[C@H]2C3=CC[C@@H]4[C@@]5(C)C/C(=C/c6ccncc6)C(=O)C(C)(C)[C@@H]5CC[C@@]4(C)[C@]3(C)CC[C@@]2(C(=O)N2CCN(C)CC2)CC[C@@H]1C`, the growth was 93.2% with NCI-H23 lung; 85.5% in the test with NCI-H226 lung; 78.2% in the test with NCI-H322M lung; 74.7% with HOP-62 NSCLC; 68.3% in the test on NCI-H460 lung; 42.8% with HOP-92 NSCLC. Moreover, the growth was 70% in the test on NCI-H522 lung; 63.9% with A549/ATCC NSCLC; 81.4% in the test with 786-0 renal; 89.3% in the test with DU-145 prostate; 40.2% in the test on K-562 leukemia; 102% in the test with MALME-3M melanoma. Besides, the growth is 81.4% in the test with MDA-MB-231 breast; 83.8% with RXF 393 renal; 82.4% with SF-268 CNS; 87.7% with SF-295 CNS; 83.2% in the test on SF-539 CNS; 83.6% with UACC-257 melanoma. Besides, the growth with M14 melanoma is 65.7%.

With `CNC(=O)NCC1OC(n2cnc3c(NC(=O)Nc4ccccc4)ncnc32)C2OC(C)(C)OC12` (configuration not stated), the growth in the test with NCI-H23 lung was 87.3%; with NCI-H226 lung, 109%; in the test with NCI-H322M lung, 101%; in the test on HOP-62 NSCLC, 99.3%; in the test with NCI-H460 lung, 101%; in the test with HOP-92 NSCLC, 14.4%. Also, the growth is 103% in the test with NCI-H522 lung; 103% in the test with A549/ATCC NSCLC; 105% with 786-0 renal; 93.7% in the test on DU-145 prostate; 90.4% with K-562 leukemia; 75.7% in the test on MALME-3M melanoma. Also, the growth with MDA-MB-231 breast is 107%; in the test on RXF 393 renal, 96.6%; with SF-268 CNS, 91.3%; with SF-295 CNS, 119%; in the test on SF-539 CNS it was 83.9%; with UACC-257 melanoma, 107%. In the test on M14 melanoma, the growth was 88.8%.

As to `Cc1ccc(S(=O)(=O)N(CC[C@@H]2C[C@H]2c2cc3ccccc3o2)C(=O)NC2CCCCC2)cc1`, the growth in the test with NCI-H23 lung is 78.2%; with NCI-H226 lung, 87.3%; with NCI-H322M lung, 108%; in the test on HOP-62 NSCLC, 93.1%; with NCI-H460 lung, 104%; in the test on HOP-92 NSCLC, 110%. The growth in the test on NCI-H522 lung is 86%; with A549/ATCC NSCLC, 101%; with 786-0 renal, 95.4%; in the test with DU-145 prostate, 107%; with K-562 leukemia, 91.1%; with MALME-3M melanoma, 96.1%. Besides, the growth is 90.1% in the test with MDA-MB-231 breast; 106% with RXF 393 renal; 98.8% in the test on SF-268 CNS; 110% in the test on SF-295 CNS; 95% in the test on SF-539 CNS; 108% in the test with UACC-257 melanoma. Also, the growth with M14 melanoma is 96.5%.

As to `COc1ccc(O)c(-c2cc(-c3ccccc3)c(C#N)c(=O)[nH]2)c1`, the growth with NCI-H23 lung was 84.1%; with NCI-H226 lung, 88.5%; in the test on NCI-H322M lung, 96.4%; in the test on HOP-62 NSCLC, 85.5%; in the test with NCI-H460 lung, 92.5%; with HOP-92 NSCLC, 61.5%. Besides, the growth in the test on NCI-H522 lung is 65.6%; in the test with A549/ATCC NSCLC, 84.1%; with 786-0 renal, 85.4%; in the test on DU-145 prostate, 102%; with K-562 leukemia, 68.9%; with MALME-3M melanoma, 112%. Moreover, the growth in the test with MDA-MB-231 breast was 89.9%; in the test with RXF 393 renal, 104%; with SF-268 CNS, 103%; in the test on SF-295 CNS it was 95.2%; in the test on SF-539 CNS, 98.1%; in the test on UACC-257 melanoma it was 85%. The growth in the test with M14 melanoma was 94.9%.

Consider `C[C@@H]1C(=O)N(C[C@@H](Cc2ccccc2)NC(=O)OCc2ccccc2)[C@]1(Cc1ccccc1)C(=O)OCc1ccccc1`, for which the growth is 37.1% in the test on NCI-H23 lung; 36.3% in the test on NCI-H226 lung; 56.4% with NCI-H322M lung; 67.3% in the test on HOP-62 NSCLC; 38.3% in the test with NCI-H460 lung; 30.1% in the test with HOP-92 NSCLC. In addition, the growth is 44.3% with NCI-H522 lung; 22.8% with A549/ATCC NSCLC; 52.9% in the test on 786-0 renal; 78.3% in the test on DU-145 prostate; 36.5% in the test with K-562 leukemia; 24.9% in the test with MALME-3M melanoma. Besides, the growth in the test on MDA-MB-231 breast was 41.9%; in the test on RXF 393 renal it was 34.8%; with SF-268 CNS, 56.7%; in the test on SF-295 CNS, 21.4%; in the test on SF-539 CNS it was 59.6%; in the test with UACC-257 melanoma, 19.7%. Further, the growth in the test with M14 melanoma was 44.8%.

In the case of `COc1cc(C2C=C(c3cccc(NC(C)=O)c3)Nc3ncnn32)cc(OC)c1OC` (configuration not stated), the growth was 29.8% with NCI-H23 lung; 43.5% in the test with NCI-H226 lung; 37% with NCI-H322M lung; 62.6% with HOP-62 NSCLC; 14.6% in the test on NCI-H460 lung; 68.9% in the test with HOP-92 NSCLC. Moreover, the growth in the test with NCI-H522 lung was -3.09% (active); in the test on A549/ATCC NSCLC, 45.5%; in the test on 786-0 renal, 50.1%; with DU-145 prostate, 2.4% (active); in the test with K-562 leukemia, 23.6%; with MALME-3M melanoma, 25.6%. For the same molecule, the growth in the test with MDA-MB-231 breast was 16.4%; in the test with RXF 393 renal, -28.3% (active); with SF-268 CNS it was 36.9%; in the test with SF-295 CNS, -58% (active); in the test with SF-539 CNS, -5.24% (active); in the test on UACC-257 melanoma, 71.2%. The growth with M14 melanoma is 20.4%.
